High-throughput results as filed in PubChem.
An excerpt weighted towards active compounds, which were near 3.5% of everything screened.
MITF primary: human MITF inhibition, primary screen; hit rate 0.91% among 650,000; AID 1259374; inhibition, % at 2.6 µM; AlphaScreen MITF homodimerization, bead proximity signal; O75030; in the data active means inhibition above about 50%
TEAD-YAP inh: TEAD-YAP interaction inhibition; HEK-TIYL cells, TEAD-Gal4/YAP UAS-luciferase luminescence; AID 1259422; inhibition, % at 9.12 µM; hit rate 1.4% among 640,000; in the data active means inhibition above about 32%
FBW7 act: human FBW7 E3 ligase activation, primary screen. AlphaScreen FBW7–phospho-cyclin E peptide binding, activator screen. hit rate 0.13% among 650,000. Q969H0. normalized activity (activation), % at 26.1 µM; in the data active means normalized activity above about 1.9%;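 further: purified mutant Fbw7 with reduced substrate affinity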
Target sequence (Q969H0 whole entry, looked up): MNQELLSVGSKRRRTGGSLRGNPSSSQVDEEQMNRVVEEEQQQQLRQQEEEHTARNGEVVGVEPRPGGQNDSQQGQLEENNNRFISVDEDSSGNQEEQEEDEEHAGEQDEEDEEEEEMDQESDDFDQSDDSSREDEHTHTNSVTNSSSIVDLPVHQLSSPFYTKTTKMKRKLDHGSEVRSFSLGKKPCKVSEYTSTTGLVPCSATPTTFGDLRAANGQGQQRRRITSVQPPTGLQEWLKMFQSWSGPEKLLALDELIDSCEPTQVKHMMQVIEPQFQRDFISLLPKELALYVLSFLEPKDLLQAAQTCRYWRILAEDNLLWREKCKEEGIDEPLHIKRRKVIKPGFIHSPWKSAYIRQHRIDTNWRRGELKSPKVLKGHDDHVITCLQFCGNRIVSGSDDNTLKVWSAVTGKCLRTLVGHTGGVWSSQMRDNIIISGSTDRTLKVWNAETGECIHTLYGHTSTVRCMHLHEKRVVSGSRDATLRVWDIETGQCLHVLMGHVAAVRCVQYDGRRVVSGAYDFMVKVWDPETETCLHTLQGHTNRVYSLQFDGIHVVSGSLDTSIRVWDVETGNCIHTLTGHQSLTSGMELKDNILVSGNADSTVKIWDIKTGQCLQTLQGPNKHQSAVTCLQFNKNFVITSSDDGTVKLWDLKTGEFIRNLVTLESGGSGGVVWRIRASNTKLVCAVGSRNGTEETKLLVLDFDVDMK
GPR151 ag: activates the human receptor GPR151; PathHunter beta-arrestin GPR151 cells, luminescence; hit rate 1% among 650,000; activation, % at 11.2 µM; Q8TDV0; AID 1508602; in the data active means activation above about 4.9%
MITF inh conf: confirmation of human MITF inhibitors. hit rate 16% among 4,700. shares compounds with MITF primary. inhibition, % at 2.6 µM. AlphaScreen MITF homodimerization, biotin/His-MITF beads;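 active means inhibition above a cutoff derived from the DMSO control wells, cut at about 28% in these data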;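 further: inhibitors lower the bead chemiluminescence by keeping MITF from dimerizing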
AlphaScreen DR: AlphaScreen optical interference, dose response counter-screen. AID 1259373. shares compounds with MITF primary. AlphaScreen optical interference counterscreen, cell-free. IC50, µM. hit rate 6% among 480; call rule not given here
AlphaScreen intf2: optically interferes with AlphaScreen signal; shares compounds with MITF primary; LysRS AlphaScreen counterscreen, signal interference, triplicate; inhibition, % at 2.6 µM; hit rate 7.6% among 4,700;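 active means inhibition above a cutoff derived from the DMSO control wells, cut at about 30% in these data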
Of the large screens only hits and unclear results are named; the others gave an inactive call (follow-up assays come after a bar, where shown); ! = not active in a repeat.

O=C(O)Cc1ccc(N=Cc2cccc([N+](=O)[O-])c2O)cc1	MITF primary 94.2 | MITF inh conf inactive | AlphaScreen intf2 inactive
CC1Cc2ccccc2N1C(=O)CNCCCN(C)C (stereo not given)	none
Cc1c(-c2ccccc2)c(=O)oc2ccc(O)cc12	MITF primary 80.5 | MITF inh conf inactive | AlphaScreen intf2 inactive
Cn1cc(CC(=O)N2CCN(c3ccc(-c4ccccn4)nn3)CC2)c2ccccc21	MITF primary 121.7, TEAD-YAP inh 41.9 | MITF inh conf 107.5 | AlphaScreen intf2 100.6
CCc1ccc(-c2cc(C(=O)Nc3cc(C(=O)OC)cc(C(=O)OC)c3)c3ccccc3n2)cc1	MITF primary 53 | MITF inh conf inactive | AlphaScreen intf2 inactive
Cc1cc(C)c(OCCOCCNCCN)c(C)c1	MITF primary 70 | MITF inh conf inactive | AlphaScreen intf2 inactive
Clc1ccc(OCc2cn3ccccc3n2)cc1	none
COc1cc(CNc2ccc3ncc(-c4cccc(O)c4)n3n2)cc(OC)c1OC	none
CC1=NN(c2cccc(Cl)c2)C(=O)/C1=C/c1cc2c(cc1Cl)OCO2	none
Cc1ccnc(Nc2ccc(NCCNC(=O)c3ccc(F)cc3)nn2)c1	MITF primary 56 | MITF inh conf 61 | AlphaScreen intf2 94
CC1=C(C(=O)N2CCOCC2)C(c2ccc(C)c([N+](=O)[O-])c2)C2=C(CC(C)(C)CC2=O)N1 (stereo not given)	none
COc1ccc(OC)c(/C=C/c2[nH]c(=O)[nH]c(=O)c2[N+](=O)[O-])c1	none
O=C(C1CCC(Nc2nccc(-c3ccc4nc(C5CC5)[nH]c(=O)c4c3)n2)CC1)N1CCCC1 (stereo not given)	MITF primary 59!, FBW7 act 2.6! | MITF inh conf 63 | AlphaScreen DR inactive | AlphaScreen intf2 inactive
CC(C)(C)n1nnc2c(=O)oc3ccccc3c21	none
COc1ccc(C(=O)N/N=C/c2cc(OC)ccc2O)cc1	none
N#CC1=C(N)n2c(s/c(=C\c3ccco3)c2=O)=C(C#N)C1c1ccco1 (stereo not given)	MITF primary 56 | MITF inh conf 42 | AlphaScreen DR inactive | AlphaScreen intf2 inactive
Cc1nc2ccccc2c2nc3ccccc3n12	none
CCC(C)(C)n1nnnc1C(c1ccc(C(F)(F)F)cc1)N1CCN(C)CC1 (stereo not given)	none
CC(C)(C)NC(=O)c1ccc(Cl)c([N+](=O)[O-])c1	none
CCn1c(=O)cc(SCC(=O)N2CCN(c3cccc(C)c3C)CC2)c2ccccc21	none
CN(C)CCN(C)Cc1ccc(-c2ccccc2)cc1	MITF primary 52 | MITF inh conf inactive | AlphaScreen intf2 inactive
O=C(CNCCN1CCOCC1)Nc1ccc(N2CCCCC2)cc1	MITF primary 93 | MITF inh conf inactive | AlphaScreen intf2 inactive
Cc1ccccc1CN1CCN(Cc2ccccc2C(F)(F)F)CC1	MITF primary 79.9 | MITF inh conf inactive | AlphaScreen intf2 inactive
COc1cc(C(=O)N2CCN(Cc3ccccc3C)CC2)cc(OC)c1OC	MITF primary 60 | MITF inh conf 38 | AlphaScreen DR inactive | AlphaScreen intf2 inactive
COc1ccc2cc3c(N)nn(C(=O)c4cccc([N+](=O)[O-])c4)c3nc2c1	none
COc1ccc2c(c1)C(C)CC(C)(C)N2C(=O)CNCc1ccco1 (stereo not given)	MITF primary 57 | MITF inh conf inactive | AlphaScreen intf2 inactive
Nc1ccc(C(=O)O)c(O)c1	MITF primary 88! | MITF inh conf 72 | AlphaScreen DR inactive | AlphaScreen intf2 inactive
Cc1cc(C(C)(C)C)ccc1OCCN1CCN(C)CC1	MITF primary 86.7 | MITF inh conf inactive | AlphaScreen intf2 inactive
Cc1ccc(NC(=O)CSc2nnc3ncccn23)cc1C	none
CN(C)CCN(C)Cc1ccc(F)c(F)c1	MITF primary 51 | MITF inh conf inactive | AlphaScreen intf2 inactive
O=c1[nH]cccc1-c1ccc(Nc2nccc(-c3ccc4nc(C5CC5)[nH]c(=O)c4c3)n2)cc1	MITF primary 64.4 | MITF inh conf 62.0 | AlphaScreen DR inactive | AlphaScreen intf2 inactive
Cc1ccccc1N1C(=O)C2CC2C1=O (stereo not given)	none
CCC(C)(C)c1ccc(OCC(=O)Nc2c[nH]c(=O)[nH]c2=O)cc1	none
CC(=O)c1ccc(-n2c(-c3cc(-c4ccco4)[nH]n3)n[nH]c2=S)cc1	MITF primary 61 | MITF inh conf inactive | AlphaScreen intf2 37
Cc1nc2nc(SCC(=O)Nc3cccc(Cl)c3C)nn2c(C)c1Cc1c(F)cccc1Cl	none
Cc1cc(O)cc(C)c1NC(=O)c1ccc([N+](=O)[O-])cc1	none
CCOc1cccc2nc(NC(=O)c3ccc(Oc4ccccc4)cc3)sc12	none
CCCCN(C)c1ncnc2scc(-c3ccccc3)c12	none
CCC(=O)Nc1ccc(C(=O)Nc2ccccc2C#N)cc1	MITF primary 51 | MITF inh conf inactive | AlphaScreen intf2 inactive
COC(=O)C1=CN(c2ccc(C)c(Cl)c2)C=C(C(=O)OC)C1c1cccs1	MITF primary 56.7 | MITF inh conf inactive | AlphaScreen intf2 inactive
CCOC(=O)c1c(NC(=O)C(F)(F)F)sc(C(=O)Nc2ccccc2)c1C	MITF primary 55 | MITF inh conf inactive | AlphaScreen intf2 inactive
O=C(c1ccccc1F)N1CCN(Cc2ccc(Cl)cc2)CC1	MITF primary 56 | MITF inh conf inactive | AlphaScreen intf2 inactive
O=C(c1ccc(-c2cnn(-c3ccc(Cl)cc3)c2)nc1)N1CCOCC1	MITF primary 57.7 | MITF inh conf inactive | AlphaScreen intf2 inactive
Nc1nc(SCC(=O)Nc2nc(-c3cccc(Br)c3)cs2)n[nH]1	none
S=c1nc2ccccc2c2[nH]c3ccccc3n12	MITF primary 56.2 | MITF inh conf inactive | AlphaScreen intf2 inactive
O=C(Nc1cccc(Cl)c1)c1ccccc1Cl	none
C/C(Cn1nnc([N+](=O)[O-])n1)=N/NC(=O)COc1c(Cl)cc(Cl)cc1Cl	none
O=C(NCc1cccc(Cl)c1)c1ccc2nc3ccccc3c(=O)n2c1	none
CC1CCC(C(C)C)C(OC(=O)c2ccccc2C(=O)OCC(=O)c2ccc(-c3ccccc3)cc2)C1 (stereo not given)	none
CCOc1ccc(CNC(=O)CN2C(=O)C(CC)Sc3ccccc32)cc1OC (stereo not given)	MITF primary 51 | MITF inh conf inactive | AlphaScreen intf2 inactive
CC1=C(C(=O)N2CCOCC2)C(c2ccc(C)cc2)NC(=S)N1 (stereo not given)	MITF primary 70 | MITF inh conf inactive | AlphaScreen intf2 inactive
CC(=O)N(Cc1cccnc1)Cc1cc2ccccc2[nH]c1=O	none
CC(=O)Oc1ccccc1N1C(=O)c2ccc(Oc3cccc(N)c3)cc2C1=O	MITF primary 54.1 | MITF inh conf 70.5 | AlphaScreen DR inactive | AlphaScreen intf2 inactive
O=C(c1ccccc1)c1ccccc1NCN1C(=O)CSC1=O	none
CC(CCc1ccccc1)NCc1nc2ccsc2c(=O)[nH]1 (stereo not given)	MITF primary 51.6 | MITF inh conf inactive | AlphaScreen intf2 inactive
O=C(O)CN=C1NC2(CCCC2)Cc2ccccc21	none
O=C(NC1CCCCC1)N1CCN2C(=O)[C@H]3CCCN3C(=O)[C@H]2C1	MITF primary 79 | MITF inh conf 73 | AlphaScreen DR inactive | AlphaScreen intf2 inactive
Cc1ccnc(NC(=O)C2CCCN(S(=O)(=O)c3ccc4c(c3)oc(=O)n4C)C2)c1 (stereo not given)	none
Cc1ccc(CNC(=O)c2ccc(C)cc2)cc1	none
Cc1ccccc1Nc1nc2nonc2nc1N/N=C/c1ccc(F)cc1	none
